# In PubChem BioAssay (NCATS):
# Values joined by “and” are separate entries in the source; they are usually repeats but may differ in a detail not shown here. Identical values can stand only once. Records with an inconclusive call do not appear. Active and inactive are the calls of the source. Unless noted, calls come from the whole dose curve.
# Experiments:
# [1] = qHTS Assay for Lipid Storage Modulators (AID 1519); conditions: Drosophila S3 cells, BODIPY lipid droplet/cell ratio, laser cytometry, cells loaded with oleic acid; for activity change, negative = inhibition: % is set by controls: 0 for no effect and ±100 for the full control effect
# Summary of the method: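 Cells seeded at 5,000 per well were treated with compounds over a concentration series and loaded with oleic acid (400 uM, as added). Lipid droplet fluorescence (488 nm excitation, 500-530 nm channel) was read by laser-scanning cytometry and normalized to 20 uM Triacsin C.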
# [2] = target: DNA repair nuclease/redox regulator APEX1 (Homo sapiens) (UniProt P27695); assay: qHTS Validation Assay for Inhibitors of the Human Apurinic/apyrimidinic Endonuclease 1 (APE1) (AID 1705; active = well fitted curve in the direction sought with a large enough effect; an effect the other way counts as inactive or inconclusive;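 note: TAMRA fluorescence gain over two minutes as APE1 cuts a quenched THF abasic duplex; % is set by controls: 0 for no effect and ±100 for the full control effect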); conditions: purified APE1 endonuclease activity, fluorescence, titration; series mostly up to 57.1 µM
# Sequence of DNA repair nuclease/redox regulator APEX1 (Homo sapiens) (P27695 whole entry, looked up): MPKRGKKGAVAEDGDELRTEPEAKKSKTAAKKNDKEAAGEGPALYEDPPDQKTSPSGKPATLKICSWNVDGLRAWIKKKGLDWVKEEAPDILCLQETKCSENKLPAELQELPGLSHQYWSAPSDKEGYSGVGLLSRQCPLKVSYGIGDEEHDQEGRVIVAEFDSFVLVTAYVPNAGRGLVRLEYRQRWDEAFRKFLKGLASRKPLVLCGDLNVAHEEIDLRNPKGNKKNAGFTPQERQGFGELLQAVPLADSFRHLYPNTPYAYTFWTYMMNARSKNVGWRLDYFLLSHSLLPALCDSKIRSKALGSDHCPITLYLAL
# Summary of the method: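 Read-out: TAMRA fluorescence (525 nm ex, 598 nm em) from cleavage of a quenched THF abasic-site duplex, 50 nM final; activity taken as intensity change between third and first of three reads 60 s apart.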
# [3] = Counterscreen for APE1 Inhibitors: Fluorescent Dye Displacement Validation Assay (AID 1707; active = well fitted curve in the direction sought with a large enough effect; an effect the other way counts as inactive or inconclusive;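 note: plate controls were ThO with dsDNA and no compound for no effect and ThO without dsDNA for full effect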); conditions: fluorescent dye displacement from DNA; series mostly up to 57.1 µM
# Summary of the method: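 Assay buffer: Tris-HCl pH7.5 with 50mM NaCl, 2 mM MgCl2, 0.01% Tween-20. Dye 250 nM, duplex 50 nM final. Readout: decrease in ThO endpoint fluorescence, 480 nm excitation, 540 nm emission.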
# [4] = target: Endonuclease 4 (Escherichia coli (strain K12)) (UniProt P0A6C1); assay: Counterscreen for APE1 Inhibitors: qHTS Validation Assay for Inhibitors of Endonuclease IV (AID 1708; active = well fitted curve in the direction sought with a large enough effect; an effect the other way counts as inactive or inconclusive; note: % is set by controls: 0 for no effect and ±100 for the full control effect); conditions: E. coli endonuclease IV, DNA cleavage fluorescence; series mostly up to 57.1 µM
# Summary of the method: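 E. coli EndoIV at 2 nM final, preincubated 15 min at room temperature with compound, then 50 nM TAMRA/BHQ-2 THF abasic-site duplex added. Buffer: 50 mM Tris-HCl pH 7.5, 50 mM NaCl, 2 mM MgCl2, 1 mM DTT, 0.01% Tween-20. Kinetic fluorescence increase, third minus first read.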
# [5] = qHTS for differential inhibitors of proliferation of Plasmodium falciparum line 7G8 (AID 1815; active = well fitted curve in the direction sought with a large enough effect; an effect the other way counts as inactive or inconclusive;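 note: parasite growth measured after three days of incubation; plate controls were vehicle wells for no effect and reference inhibitor wells for full effect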); conditions: Plasmodium falciparum 7G8 proliferation inhibition; series mostly up to 28.7 µM
# [6] = qHTS for differential inhibitors of proliferation of Plasmodium falciparum line GB4 (AID 1816; active = well fitted curve in the direction sought with a large enough effect; an effect the other way counts as inactive or inconclusive;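 note: parasite growth measured after 72 h incubation; 0% = vehicle DMSO and -100% = reference inhibitor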); conditions: series mostly up to 28.7 µM
# [7] = qHTS for differential inhibitors of proliferation of Plasmodium falciparum line 3D7 (AID 1876; active = well fitted curve in the direction sought with a large enough effect; an effect the other way counts as inactive or inconclusive;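 note: parasite growth measured after three days of culture; 0% = vehicle wells and -100% = reference inhibitor wells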); conditions: P. falciparum 3D7 proliferation inhibition; series mostly up to 28.7 µM
# [8] = qHTS for differential inhibitors of proliferation of Plasmodium falciparum line D10 (AID 1877; active = well fitted curve in the direction sought with a large enough effect; an effect the other way counts as inactive or inconclusive;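 note: parasites grown with compound for 72 h before DNA staining; plate controls were vehicle wells for no effect and reference inhibitor wells for full effect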); conditions: series mostly up to 28.7 µM
# [9] = qHTS for differential inhibitors of proliferation of Plasmodium falciparum line Dd2 (AID 1882; active = well fitted curve in the direction sought with a large enough effect; an effect the other way counts as inactive or inconclusive;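 note: plate controls were DMSO vehicle for no effect and 0.29 µM artemisinin for full effect; nearly all actives have a fitted effect of over 65% in size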); conditions: series mostly up to 28.7 µM
# Summary of the method: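 Dd2-infected erythrocytes (0.3% parasitemia, 2.5% hematocrit final) incubated with compound 72 h at 37 C, 5% CO2; lysed with saponin/Triton buffer containing SYBR Green I, incubated overnight in the dark, then read by fluorescence (485/535 nm). Normalized to 0.29 uM artemisinin and DMSO.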
# [10] = qHTS for differential inhibitors of proliferation of Plasmodium falciparum line W2 (AID 1883; active = well fitted curve in the direction sought with a large enough effect; an effect the other way counts as inactive or inconclusive;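 note: parasites grown with compound for 72 h before lysis and staining; 0% = vehicle wells and -100% = control inhibitor wells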); conditions: series mostly up to 28.7 µM
# [11] = measured here: cell count channel max response
# [12] = measured here: lipid channel max response
compound,measurement,setting,value
Nc1ccn([C@@H]2O[C@H](CO)[C@@H](O)[C@H]2O)c(=O)n1,"activity change, negative = inhibition",[1]; at 57.5 µM (top of the series),-3.18% (inactive)
same,max response,[1]; [11],-16.3%
same,max response,[1]; [12],-19.1%
Cc1cc2nc3c(=O)[nH]c(=O)nc-3n(CC(O)C(O)C(O)CO)c2cc1C (stereo unspecified),"activity change, negative = inhibition",[1]; at 25.7 µM (top of the series),0.295% (inactive)
same,"activity change, negative = inhibition",[1]; at 57.5 µM (top of the series),10.9% (inactive) and -20.1% (inactive)
same,max response,[1]; [11],2.32% and -7.87% and -11.2%
same,max response,[1]; [12],0.677% and 3.75% and -34%
CN(C)CCN(Cc1ccc(Cl)cc1)c1ccccn1,"activity change, negative = inhibition",[1]; at 25.7 µM (top of the series),-3.62% (inactive)
same,max response,[1]; [11],-9.2%
same,max response,[1]; [12],-15.8%
CCC(c1ccc(O)cc1)C(CC)c1ccc(O)cc1 (stereo unspecified),"activity change, negative = inhibition",[1]; at 57.5 µM (top of the series),9.03% (inactive)
same,max response,[1]; [11],10.5%
same,max response,[1]; [12],25.1%
C=C1c2cccc(O)c2C(O)=C2C(=O)[C@@]3(O)C(O)=C(C(N)=O)C(=O)[C@@H](N(C)C)[C@@H]3[C@@H](O)[C@H]12,"activity change, negative = inhibition",[1]; at 25.7 µM (top of the series),1.55% (inactive)
same,max response,[1]; [11],-8.47%
same,max response,[1]; [12],-6.76%
NS(=O)(=O)c1cc(Cl)c(Cl)c(S(N)(=O)=O)c1,"activity change, negative = inhibition",[1]; at 25.7 µM (top of the series),-3.46% (inactive)
same,max response,[1]; [11],-9.93%
same,max response,[1]; [12],-12.7%
COc1ccc2ccc(=O)oc2c1CC=C(C)C,"activity change, negative = inhibition",[1]; at 57.5 µM (top of the series),9.52% (inactive)
same,max response,[1]; [11],4.48%
same,max response,[1]; [12],16.7%
OC(c1cc(C(F)(F)F)nc2c(C(F)(F)F)cccc12)C1CCCCN1 (stereo unspecified),"activity change, negative = inhibition",[1]; at 57.5 µM (top of the series),2.49% (inactive)
same,max response,[1]; [11],6.15%
same,max response,[1]; [12],10.3%
CN[C@H]1[C@@H](O[C@@H]2[C@H](O[C@@H]3[C@@H](O)[C@@H](O)[C@@H](N=C(N)N)[C@@H](O)[C@@H]3N=C(N)N)O[C@H](C)[C@@]2(O)C=O)O[C@@H](CO)[C@@H](O)[C@H]1O,"activity change, negative = inhibition",[1]; at 25.7 µM (top of the series),-5.41% (inactive)
same,max response,[1]; [11],12.5%
same,max response,[1]; [12],7.05%
CCNC(=O)[C@H]1O[C@@H](n2cnc3c(N)nc(NCCc4ccc(CCC(=O)O)cc4)nc32)[C@H](O)[C@H]1O,"activity change, negative = inhibition",[1]; at 57.5 µM (top of the series),-1.93% (inactive)
same,max response,[1]; [11],-4.53%
same,max response,[1]; [12],-7.25%
same,outcome,[2],inactive
same,outcome,[3],inactive
same,outcome,[4],inactive
same,outcome,[5],inactive
same,outcome,[6],inactive
same,outcome,[7],inactive
same,outcome,[8],inactive
same,outcome,[9],inactive
same,outcome,[10],inactive
NCC1CCC(C(=O)O)CC1 (stereo unspecified),"activity change, negative = inhibition",[1]; at 25.7 µM (top of the series),-1.26% (inactive)
same,"activity change, negative = inhibition",[1]; at 57.5 µM (top of the series),6.78% (inactive)
same,max response,[1]; [11],-0.272% and 28.1%
same,max response,[1]; [12],-2.41% and 39.3%
CCC(=C(CC)c1ccc(O)cc1)c1ccc(O)cc1,"activity change, negative = inhibition",[1]; at 25.7 µM (top of the series),-5.29% (inactive)
same,max response,[1]; [11],-17.8%
same,max response,[1]; [12],-23.1%
CC1(C)OC2CC3C4CC(F)C5=CC(=O)C=CC5(C)C4C(O)CC3(C)[C@]2(C(=O)CO)O1 (stereo partly specified),"activity change, negative = inhibition",[1]; at 57.5 µM (top of the series),6.59% (inactive)
same,max response,[1]; [11],10.6%
same,max response,[1]; [12],23.9%
CS(=O)(=O)c1ccc(C2=C(c3ccccc3)C(=O)OC2)cc1,"activity change, negative = inhibition",[1]; at 57.5 µM (top of the series),14.5% (inactive)
same,max response,[1]; [11],15.3%
same,max response,[1]; [12],35.2%
CC(NCCc1ccc(O)cc1)C(O)c1ccc(O)cc1 (stereo unspecified),"activity change, negative = inhibition",[1]; at 57.5 µM (top of the series),2.67% (inactive)
same,max response,[1]; [11],13.6%
same,max response,[1]; [12],20%
